This note sets out measurements from PubChem BioAssay (NCI).

Structures are written as SMILES. The panel holds about 83,000 compounds, 20% with a hit somewhere; the sample as a whole holds those more often.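 Values shown are percent growth following 48 h exposure of cells in 96-well plates to a single concentration of compound; below 10 was considered active.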 A number with no mark means an inactive call. Active and inactive are the calls of the source. Where a SMILES comes first, the peptide text is derived from it. Bridges are numbered along the chain shown (N, C = ends). [ ]: non-standard residue; d: D form. The star is where a group is joined. ξ: configuration not given here. ξNMePhe(4-NMe2) = CNC(Cc1ccc(N(C)C)cc1)C(=O)O; Picolinoyl(3-OH) = O=C(c1ncccc1O)*; ξPip(4-oxo) = O=C1CCNC(C(=O)O)C1; Phg = N[CH](C(=O)O)c1ccccc1; Abu = CC[CH](N)C(=O)O

Common to all, as to assay: NCI-60 one-dose screen, 48 h (100 = growth as untreated, 0 = no growth, -100 = all killed)
Settings in all cases: 10 µM

Assay [1] concerns NCI-H23 lung.
In assay [2] the test system is NCI-H226 lung.
For assay [3], the system named is NCI-H322M lung.
The test system of assay [4] is HOP-62 NSCLC.
The test system of assay [5] is NCI-H460 lung.
The subject of assay [6] is HOP-92 NSCLC.
The subject of assay [7] is NCI-H522 lung.
Assay [8] relates to A549/ATCC NSCLC.
Assay [9] deals with 786-0 renal.
In assay [10] the test system is COLO 205 colon.
In assay [11] the test system is DU-145 prostate.
Assay [12] concerns K-562 leukemia.
The subject of assay [13] is MALME-3M melanoma.
Assay [14] concerns MDA-MB-231 breast.
In assay [15] the test system is RXF 393 renal.
Assay [16] deals with SF-268 CNS.
The test system of assay [17] is SF-295 CNS.
Assay [18] relates to SF-539 CNS.
Assay [19] deals with UACC-257 melanoma.
Assay [20] relates to M14 melanoma.

On to `CC1Cc2ccccc2O1` (configuration not stated), for which the growth in [1] is 98.6%; in assay [2] it was 107%; in assay [3], 131%; in assay [4], 108%; in assay [5], 109%; in [6], 109%. For the same molecule, the growth was 114% in assay [7]; 103% in [8]; 109% in assay [9]; 110% in [10]; 124% in assay [11]; 117% in assay [12]. For the same molecule, the growth was 126% in assay [13]; 115% in [14]; 118% in [15]; 113% in assay [16]; 104% in [17]; 100% in assay [18]. Besides, the growth was 112% in assay [19] and 107% in assay [20].

Take `CCC1NC(=O)C(NC(=O)c2ncccc2O)C(C)OC(=O)C(c2ccccc2)NC(=O)C2CC(=O)CCN2C(=O)C(Cc2ccc(N(C)C)cc2)N(C)C(=O)C2CCCN2C1=O` (configuration not stated) (tested in a mixture with another compound) ({Picolinoyl(3-OH)}-T[Abu]P[ξNMePhe(4-NMe2)][ξPip(4-oxo)][Phg]; ester 1-C; configuration not given here): the growth in assay [1] was 19.7%; in [2], 56.7%; in [3], 87.2%; in assay [4], 87.7%; in [5], 26.2%; in assay [6], 53.8%. Besides, the growth in assay [7] was 66%; in assay [8] it was 28.1%; in assay [9], 67.4%; in assay [10], 27%; in assay [11] it was 46.9%; in assay [12] it was 38.3%. Further, the growth in [13] is 55.4%; in assay [14], 58.6%; in assay [15] it was 27.6%; in assay [16] it was 79.8%; in [17], 20.7%; in assay [18] it was 64.2%. Further, in assay [19], the growth was 70.6%.

With `CC(C)OC(=O)c1cc(NC(=S)OC(C)C)ccc1Cl`, the growth in assay [1] was 79.7%; in assay [2], 86.6%; in assay [3] it was 85.8%; in [4] it was 91.5%; in [5], 108%; in assay [6], 73.8%. Also, the growth in [7] was 77.4%; in [8] it was 70.6%; in [9], 82.2%; in assay [10], 102%; in [11] it was 83.8%; in assay [12], 73.7%. The growth in [13] was 67.6%; in assay [14], 72.7%; in [15], 35.8%; in assay [16], 92%; in assay [17] it was 83.5%; in assay [18] it was 89.6%. Further, the growth in assay [19] is 78.9%.

In the case of `CC(=O)c1ccc(C)c(N)c1`, the growth in [1] is 81.5%; in assay [2] it was 95.8%; in assay [3] it was 121%; in assay [4], 99.6%; in assay [5], 111%; in assay [6], 92.9%. Moreover, the growth in [7] is 99.9%; in assay [8], 92.8%; in [9], 103%; in [10] it was 110%; in assay [11] it was 110%; in assay [12] it was 102%. The growth in assay [13] was 107%; in [14], 115%; in assay [15], 111%; in assay [16], 100%; in assay [17] it was 101%; in assay [18], 101%. Moreover, the growth in assay [19] was 102%; in assay [20] it was 92.5%.

Turning to `N=c1c(C(=O)OCc2ccccc2)ncc(CCl)n1O`, the growth in assay [1] is 100%; in assay [2], 92.9%; in [3] it was 98.6%; in [4], 95.7%; in assay [5], 99.4%; in assay [6], 97.3%. In addition, the growth was -43.4% (active) in assay [7]; 101% in assay [8]; 81.6% in assay [9]; 116% in assay [10]; 102% in assay [11]; 109% in assay [12]. Also, the growth in assay [13] was 113%; in assay [14] it was 95.8%; in [15], 94.9%; in [16], 94.9%; in assay [17] it was 124%; in assay [18] it was 104%. The growth in assay [19] is 81.8%; in assay [20], 94.1%.

For `O=C(c1ccccc1)C1CCC1`, the growth in [1] was 102%; in [2], 102%; in assay [3], 101%; in assay [4], 94.5%; in assay [5], 107%; in assay [6] it was 86.6%. Also, the growth is 85.9% in assay [7]; 71.6% in assay [8]; 107% in assay [9]; 112% in assay [10]; 117% in assay [11]; 99.3% in assay [12]. Moreover, the growth in assay [13] was 117%; in assay [14], 98.3%; in [15], 109%; in assay [16] it was 100%; in assay [17], 104%; in [18], 103%. The growth is 102% in assay [19] and 108% in assay [20].

For `CO[C@H]1C[C@@H]2CC[C@@H](C)[C@@](O)(O2)C(=O)C(=O)N2CCCC[C@H]2C(=O)O[C@H]([C@H](C)C[C@@H]2CC[C@@H](O)[C@H](OC)C2)CC(=O)[C@H](C)C=C(C)[C@@H](O)[C@@H](OC)C(=O)[C@H](C)C[C@H](C)/C=C/C=C/C=C1C`, the growth was 45.4% in assay [1]; 62.2% in assay [2]; 71.6% in [3]; 60.7% in assay [4]; 45.1% in [5]; 30.7% in [6]. The growth is 53.8% in [7]; 39% in assay [8]; 46.9% in assay [9]; 61.3% in assay [10]; 32.4% in [11]; 51.5% in assay [12]. The growth is 35.9% in [13]; 75.9% in [14]; 14.1% in assay [15]; 56.2% in assay [16]; 23% in assay [17]; 30.4% in assay [18]. Further, the growth in [19] is 37.3%.

As to `COc1cc(C(=O)N/N=C/c2cccc([N+](=O)[O-])c2)cc(OC)c1OC`, the growth in assay [1] was 61.7%; in assay [2] it was 77.8%; in assay [3], 87.2%; in assay [4], 77.1%; in [5] it was 18.5%; in assay [6], 70.7%. Further, the growth was 19.6% in [7]; 65.7% in assay [8]; 78.2% in assay [9]; 30.2% in [10]; 87.4% in [11]; 35.8% in [12]. The growth was 40.1% in assay [13]; 65.1% in [14]; 60% in assay [15]; 73.6% in assay [16]; 48.2% in assay [17]; 66.2% in [18]. Moreover, the growth is 76.3% in assay [19] and 29.9% in [20].
